According to the supplement of paper PMC12494721:
Structures can show the parent of a compound that is named as a salt.

How the values were obtained:
Conditions in all cases: 20 µM; incubation time: 27 h, anaerobic, 37 °C;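 for the amine columns active = adjusted P below 0.05 in both replicates with a change the same way and a mean fold change under 0.8 or over 1.25; inactive = the rest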
[1] = test system: Clostridium sporogenes DSM 1664; test: growth (OD595) fold change vs plate DMSO controls (fold change (ratio)); higher = more growth
Summary of the method: (§1)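 Shaken 96-well cultures in mGAM, grown anaerobically for 27 h at 37 °C, were read at 595 nm. OD came from blank-subtracted readings, corrected for background with 20 µM compound solutions in water and scaled by a calibration factor of 5. Growth is the fold change versus the plate's median DMSO control. Values average 2 biological replicates, and any fold change above 1.5 is NA.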

Escherichia coli IAI1 [2] = test: as above
Summary of the method: as §1

[3] = test system: Klebsiella aerogenes DSM 30053; test: as above
Summary of the method: as §1

[4] = test system: Ruminococcus gnavus DSM 108212; test: as above
Summary of the method: as §1

[5] = test system: Klebsiella aerogenes DSM 30053; test: fold change of Histamine concentration vs plate DMSO controls (fold change (ratio)); higher = more amine produced, active = hit call of the paper (significant change in both replicates, either direction)
Summary of the method: (§2)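 Each value is the fold change relative to DMSO-only wells on the same plate. Four gut bacterial strains were grown anaerobically in mGAM at 37 °C for 27 h in 80 µL wells, starting at OD 0.1 before a 1:1 dilution, with compounds at 20 µM final (sweeteners 50 µM). Whole cultures were extracted with cold acetonitrile/methanol containing 0.1% formic acid, centrifuged, and amines were quantified by LC–triple-quadrupole MS (dynamic MRM) against external calibration curves with within-batch drift correction. Values are means of 2 biological replicates.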

[6] = test system: Clostridium sporogenes DSM 1664; test: fold change of Tryptamine concentration vs plate DMSO controls (fold change (ratio)); higher = more amine produced, active = hit call of the paper (significant change in both replicates, either direction)
Summary of the method: as §2

[7] = test system: Ruminococcus gnavus DSM 108212; test: as above
Summary of the method: as §2

Escherichia coli IAI1 [8] = test: fold change of Putrescine concentration vs plate DMSO controls (fold change (ratio)); higher = more amine produced, active = hit call of the paper (significant change in both replicates, either direction)
Summary of the method: as §2

[9] = test system: Klebsiella aerogenes DSM 30053; test: as above
Summary of the method: as §2

Escherichia coli IAI1 [10] = test: fold change of Cadaverine concentration vs plate DMSO controls (fold change (ratio)); higher = more amine produced, active = hit call of the paper (significant change in both replicates, either direction)
Summary of the method: as §2

[11] = test system: Klebsiella aerogenes DSM 30053; test: as above
Summary of the method: as §2

[12] = test system: Ruminococcus gnavus DSM 108212; test: fold change of 2-Phenylethylamine concentration vs plate DMSO controls (fold change (ratio)); higher = more amine produced, active = hit call of the paper (significant change in both replicates, either direction)
Summary of the method: as §2

Compound	growth [1]	growth (Escherichia coli IAI1 [2])	growth [3]	growth [4]	fold change of Histamine concentration [5]	fold change of Tryptamine concentration [6]	fold change of Tryptamine concentration [7]	fold change of Putrescine concentration (Escherichia coli IAI1 [8])	fold change of Putrescine concentration [9]	fold change of Cadaverine concentration (Escherichia coli IAI1 [10])	fold change of Cadaverine concentration [11]	fold change of 2-Phenylethylamine concentration [12]
CCC(C)c1ccccc1OC(=O)NC (stereo not drawn)	1.06	0.988	1.09	1.01	0.948 (inactive)	0.949 (inactive)	1.01 (inactive)	1.05 (inactive)	1.01 (inactive)	0.972 (inactive)	1 (inactive)	1.03 (inactive)
COc1ccc(-c2ccccc2)cc1NNC(=O)OC(C)C	1.14	0.997	1	1.12	0.998 (inactive)	0.997 (inactive)	0.968 (inactive)	0.991 (inactive)	1 (inactive)	1.03 (inactive)	0.984 (inactive)	0.922 (inactive)
O=S(=O)(c1ccc(O)cc1)c1ccc(O)cc1 [Bisphenol S]	1.08	1.02	0.994	1.04	0.949 (inactive)	1.04 (inactive)	0.941 (inactive)	0.883 (inactive)	0.939 (inactive)	0.961 (inactive)	0.998 (inactive)	0.946 (inactive)
COC(=O)Nc1nc2ccccc2[nH]1	0.898	0.977	0.989	0.903	1.01 (inactive)	0.968 (inactive)	0.959 (inactive)	0.997 (inactive)	1 (inactive)	1 (inactive)	0.989 (inactive)	0.951 (inactive)
O=[N+]([O-])/N=C1\NCCN1Cc1ccc(Cl)nc1	1.04	0.975	0.996	0.979	0.986 (inactive)	1.01 (inactive)	0.989 (inactive)	0.964 (inactive)	0.998 (inactive)	0.98 (inactive)	0.998 (inactive)	1 (inactive)
CCC1(c2ccc(N)cc2)CCC(=O)NC1=O (stereo not drawn) [Glutethimide, para-amino]	0.956	1.01	0.979	1.14	1.12 (inactive)	1.02 (inactive)	1.04 (inactive)	0.992 (inactive)	1.02 (inactive)	0.974 (inactive)	0.993 (inactive)	1 (inactive)
C=CCN1CC[C@]23c4c5ccc(O)c4O[C@H]2C(=O)CC[C@@]3(O)[C@H]1C5 [Naloxone hydrochloride]	1.22	1.04	1.03	1.24	1.04 (inactive)	1.01 (inactive)	0.998 (inactive)	1.02 (inactive)	0.997 (inactive)	0.994 (inactive)	0.997 (inactive)	0.985 (inactive)
CC(=O)O[C@H]1C[C@@H]2CC[C@@H]3[C@H](CC[C@@]4(C)[C@H]3C[C@H]([N+]3(C)CCCCC3)[C@@H]4OC(C)=O)[C@@]2(C)C[C@@H]1[N+]1(C)CCCCC1 [Pancuronium bromide]	0.918	1.08	1.1	1.08	0.905 (inactive)	1.04 (inactive)	1.07 (inactive)	1.07 (inactive)	0.983 (inactive)	0.957 (inactive)	1.03 (inactive)	1.08 (inactive)
C[C@]12CC[C@H](O)C[C@@H]1CC[C@@H]1[C@@H]2CC[C@]2(C)C(=O)CC[C@@H]12 [Epiandrosterone]	1.01	1.01	0.974	0.678	1.04 (inactive)	0.953 (inactive)	0.973 (inactive)	0.99 (inactive)	1.02 (inactive)	1.02 (inactive)	1 (inactive)	0.962 (inactive)
Oc1ccc(Cl)cc1Cc1cc(Cl)ccc1O [Dichlorophen]	0.903	0.835	0.919	0.819	1.13 (inactive)	0.732 (inactive)	0.561 (active)	1.21 (inactive)	0.97 (inactive)	1.66 (active)	0.975 (inactive)	0.635 (inactive)
c1ccc2c(c1)-c1cccc3cccc-2c13 [Fluoranthene]	0.942	0.967	0.964	1.01	1.04 (inactive)	1.01 (inactive)	1.02 (inactive)	0.995 (inactive)	1.01 (inactive)	1.01 (inactive)	0.976 (inactive)	1.04 (inactive)
C[C@]12C=CC(=O)C=C1CC[C@@H]1[C@@H]2CC[C@@]2(C)[C@H]1CC[C@]2(C)O [Methandrostenolone]	1.01	0.989	1	0.931	0.999 (inactive)	0.98 (inactive)	1.03 (inactive)	1.01 (inactive)	0.995 (inactive)	1.01 (inactive)	0.991 (inactive)	1.02 (inactive)
O=C(NCNC(=O)NC1C(=O)NC(=O)N1CO)NC1C(=O)NC(=O)N1CO (stereo not drawn) [Imidurea]	1.05	1.06	0.987	1.19	1.02 (inactive)	0.998 (inactive)	1.01 (inactive)	1.01 (inactive)	1 (inactive)	1 (inactive)	0.994 (inactive)	1 (inactive)
Cc1ccc(/N=C/N(C)/C=N/c2ccc(C)cc2C)c(C)c1	0.953	1.05	1.03	1.06	1.03 (inactive)	0.98 (inactive)	0.939 (inactive)	0.981 (inactive)	1.01 (inactive)	1.01 (inactive)	0.991 (inactive)	0.926 (inactive)
